Assay results reported in PubChem BioAssay AID686999 (Broad Institute, 2013).
Results with a measured potency or affinity are listed apart. Results filed as inconclusive are left out. The source made the active and inactive calls.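 Rule for the calls: active = active in every separate test run, each with half-maximal potency at or under twice its top valid dose; inconclusive = the separate test runs give conflicting calls; inactive = inactive in every test run, including signal rising instead.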

Assay: Cryptococcus growth inhibition by alamar blue – cell lysis, cherry-picks, replicate tests, mechanism study for C. neoformans antifungal project, dose response (AID 686999)
Settings: 72 h; series mostly up to 35 µM

outcome, inactive:
CCCCNC(=S)N/N=C/c1ccc(C#N)cc1, S=C(NCCCc1ccccc1)Nc1ccccc1, Cc1cc(C)c2nc(N3CCN(C(=O)c4cccs4)CC3)sc2c1, COC(=O)C1=C(C)N(CC(C)C)C(=S)NC1c1cccc(F)c1 (stereo unspecified), COCCN1C(=S)N[C@@H](c2ccccc2)C(C(=O)OC)=C1C, CCOC(=O)NC(=S)Nc1ccc(C(C)(C)C)cc1Br, S=C(NCc1ccccc1)NCC1COc2ccccc2O1 (stereo unspecified), CCc1nc(N2CCCCC2C)c2oc3ccccc3c2n1 (stereo unspecified), CCCCN1C(=S)NC[C@@H]1Cc1ccccc1, O=C(NC(=S)NCC1COc2ccccc2O1)c1ccc(Cl)cc1 (stereo unspecified), O=C(NC(=S)Nc1cc(Cl)ccc1N1CCOCC1)c1ccccc1[N+](=O)[O-], COc1ccc(CNC(=S)NCc2ccc(OC(C)C)cc2)cc1, Cc1ccc(C)c(NC(=O)C2(C)CCCN2C(=O)C(C)C)c1 (stereo unspecified), O=C(NC(=S)Nc1ccccc1N1CCOCC1)c1cccc([N+](=O)[O-])c1, COC(=O)C1=C(C)N(CC(C)C)C(=S)NC1c1ccc(F)cc1 (stereo unspecified), COc1ccccc1CNC(=S)NCc1ccc(Cl)cc1, COC(=O)C1=C(C)N(Cc2ccc(Cl)cc2)C(=S)NC1c1cccc(Cl)c1 (stereo unspecified), COc1ccccc1NC(=S)NCc1ccccc1Cl, COC(=O)C1=C(C)N(Cc2ccc(F)cc2)C(=S)NC1c1cccc(Cl)c1 (stereo unspecified), O=C(NC(=S)Nc1ccccc1N1CCCC1)c1ccc([N+](=O)[O-])cc1, O=C(NC(=S)Nc1ccccc1N1CCCC1)c1ccccc1[N+](=O)[O-]
